Assay outcomes: PubChem BioAssay, Paczesny and Yang Labs, IUPUI and University of Michigan
This is one part of a sample in which hits are shown more often than they occur.
ST2 IL33 inh: inhibitors of human ST2 (IL1RL1) binding to IL-33, primary screen, biochemical, AlphaLISA | Interleukin-1 receptor-like 1 (Homo sapiens), Q01638 | AID 1259354, 2018 | inhibition, % for hits at 17 µM | 78,000 tested, 2.3% active | AlphaLISA ST2-Fc/biotin-IL-33 interaction, 1 h; in the data active means inhibition above about 30%
Target sequence (Q01638 whole entry, looked up): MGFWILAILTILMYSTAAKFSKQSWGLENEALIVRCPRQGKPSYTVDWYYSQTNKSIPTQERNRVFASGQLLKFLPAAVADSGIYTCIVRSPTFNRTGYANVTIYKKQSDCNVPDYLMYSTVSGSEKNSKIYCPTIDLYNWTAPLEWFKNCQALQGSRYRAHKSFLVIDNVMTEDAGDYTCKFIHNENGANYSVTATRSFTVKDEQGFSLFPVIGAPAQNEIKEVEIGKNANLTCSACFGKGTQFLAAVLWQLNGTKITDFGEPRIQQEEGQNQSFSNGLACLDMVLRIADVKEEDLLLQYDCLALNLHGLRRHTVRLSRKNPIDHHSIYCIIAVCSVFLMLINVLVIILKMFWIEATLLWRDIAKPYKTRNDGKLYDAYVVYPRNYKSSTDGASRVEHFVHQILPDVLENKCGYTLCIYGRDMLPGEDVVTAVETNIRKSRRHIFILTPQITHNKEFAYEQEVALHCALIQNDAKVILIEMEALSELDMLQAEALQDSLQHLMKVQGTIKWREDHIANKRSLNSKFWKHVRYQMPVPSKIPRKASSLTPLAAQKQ
* marks the source's active call; other numbers are inactive results; i = inactive; ! = a repeat was not active.

SMILES	ST2 IL33 inh
COc1ccc(CC(=O)N2CCN=C2SCc2ccc(Br)cc2)cc1OC	i
CC(=O)Nc1ccc(S(=O)(=O)N2CCN(C3CCN(Cc4ccccc4)CC3)CC2)cc1	i
O=C(c1cc2sccc2[nH]1)N1CCCC(Nc2ccc3c(c2)OCO3)C1 (stereo not given)	i
O=C(NC1CCCC1)c1ccc(Cl)cc1Cl	i
CCOC(=O)C1(CCc2ccccc2)CCN(C(=O)Cc2csc(C(C)=O)c2)CC1	i
O=C(NCCCN1CCOCC1)c1ccc2c(c1)ncn2C1CCCCC1	i
Cc1cc(S(=O)(=O)Nc2cccnc2)c(Cl)cc1Cl	i
COc1ccc(/C=C2\C(=O)N(c3cccc(Cl)c3)N=C2C)cc1Br	i
Cc1c(Cl)ccc2c1=NC(=O)C=2c1sc(Nc2ccc(Br)cc2)nc1O	i
Cc1cc(C(=O)N2CCOc3c(O)cc(-c4ccccc4C)cc3C2)no1	i
COc1ccc2cc3cc(C(=O)Nc4ccc(OC)c(Cl)c4)sc3nc2c1	38%*
CC1CC(C)CN(S(=O)(=O)c2ccc(C(=O)Nc3nc(-c4cccs4)cs3)cc2)C1 (stereo not given)	i
NS(=O)(=O)c1ccc(NC(=O)c2ccccc2)cc1	i
COc1ccccc1/C=C1/C(=O)NN(c2ccc(C)c(Cl)c2)C1=O	i
Cc1ccc(N=Cc2nc(-c3ccc(Br)cc3)oc2O)c(C)c1	i
CC1=C[C@@H](CNS(=O)(=O)c2ccc(F)cc2)[C@H](C(C)C)C[C@H]1CC(=O)NCCN(C)C	i
CCOc1ccc(N=c2scc(-c3ccc(F)cc3)n2CCCO)cc1	40%*
COc1ccccc1Cc1noc(/C=C/c2ccccc2Cl)n1	i
O=c1/c(=C/c2ccc(-c3cccc([N+](=O)[O-])c3)o2)sc2nc3ccccc3n12	i
COc1cc(NC(=O)c2ccc(Cl)cc2[N+](=O)[O-])c(OC)cc1Cl	i
CC(=O)N(CN1C(=O)c2ccccc2C1=O)c1cccc(C)c1	i
COC(=O)c1c[nH]n2c(=O)c(Cc3ccc(C)cc3)c(C)nc12	i
Nc1ccc(Oc2ccc(N)c(N)c2)cc1	44%*
Nc1ncnc2c1nc(Br)n2CC(O)CO (stereo not given)	i
O=C(O)CN=C(NS(=O)(=O)c1ccccc1)c1ccc(F)cc1	i
SMILES	ST2 IL33 inh
O=C(O)c1cccc2c1NC(c1ccccc1Br)C1CC=CC21 (stereo not given)	i
O=C(Cn1cnc2c(cnn2-c2ccc(Cl)cc2)c1=O)Nc1cccc(Cl)c1	i
CC(C)N1CCNC(=O)C1CC(=O)NC1(CN2CCOCC2)CCCC1 (stereo not given)	i
Nc1nc(-c2ccccc2)c(Br)c(=O)[nH]1	i
O=C1OC(c2ccc3c(c2)OCO3)=N/C1=C\c1ccccc1Cl	i
COc1ccccc1C1Nc2ccc(C(=O)c3ccccc3)cc2NC2=C1C(=O)CC(C)(C)C2 (stereo not given)	31%*
COc1ccc(C(=O)ON=C2c3ccccc3-c3ccccc32)cc1	40%*
CC(C)c1cc(NS(=O)(=O)c2ccccc2)c(O)c(C(C)C)c1	i
COc1ccc(C(=O)Nc2ccc(S(=O)(=O)NC(C)(C)C)cc2)cc1[N+](=O)[O-]	i
CCN(CC)C(=O)C1=C(C)Nc2nc3ccccc3n2C1c1ccc(F)cc1 (stereo not given)	i
O=C(Nc1nnc(-c2cccs2)o1)c1ccc(S(=O)(=O)N2CCCC2)cc1	i
Cc1ccc(-n2c(SCC(=O)Nc3nccs3)nc3c(c2=O)SCC3)cc1	i
Cc1cccc(N2C(=O)c3ccc(-c4nnc(-c5ccccc5)o4)cc3C2=O)c1	i
Cc1ccc2c3c(c(N)c(=O)[nH]c13)-c1ccccc1C2=O	51%*
O=C(O)c1ccc(CN2Cc3[nH]cnc3C[C@H]2c2nc(-c3cccc([N+](=O)[O-])c3)no2)cc1	i
O=C1S/C(=C/c2ccccc2)C(=O)N1CNc1cccc(F)c1	i
CN(C)c1ccc(NC(=O)CCC2CCCCC2)cc1	67%*
CC(C)(C)CC(C)(C)c1ccc(OCC(=O)Nc2ncn[nH]2)cc1	i
CCC(=O)N1CCc2cc(Br)cc(S(=O)(=O)NC(C)CC)c21 (stereo not given)	i
Cc1[nH]cnc1-c1nccn1CCc1nc2ccccc2[nH]1	i
O=c1oc(-c2cc([N+](=O)[O-])ccc2Cl)nc2ccc(Br)cc12	i
CN1C(=O)CC(C(=O)Nc2ccccc2F)SC1=Nc1cccc(Cl)c1 (stereo not given)	i
CC(=O)N1CCN([C@H]2[C@@H]3OC[C@@H](O3)[C@@H](NCc3ccc(CO)o3)[C@@H]2O)CC1	i
COC(CN(C(C)=O)C1CCCc2c1[nH]c1ccc(C)cc21)OC (stereo not given)	i
O=C(Nc1ccc(F)cc1)N1C[C@@H]2C[C@H](C1)c1c(NS(=O)(=O)c3ccccc3)ccc(=O)n1C2	i
SMILES	ST2 IL33 inh
Cc1ccc2[nH]c(=O)nc(-c3ccccc3)c2c1	i
O=c1oc(-c2ccccc2)nc2sc3c(c12)CCCCC3	36%*
CN1CCN(Cc2cc([N+](=O)[O-])ccc2O)CC1	i
CC1=NN(c2ccccc2)C(=O)C1C(=O)c1ccc(F)cc1 (stereo not given)	37%*
O=C1NC(=O)/C(=C\c2ccc(-c3cccc(C(=O)O)c3)o2)S1	i
COc1ccc(-n2nc(C(=O)N3CCCCC3C)c3c4ccccc4n(C)c3c2=O)cc1Cl (stereo not given)	97%*
CCCC(C)NC(=O)c1ccc(N(C)C)cc1 (stereo not given)	i
COc1ccc(S(=O)(=O)NCC(C)C)cc1OC	i
CCc1ccc(NC(=O)CN2CCN(Cc3cc(C)ccc3C)S2(=O)=O)cc1	i
COc1ccc(C[C@H](NC(=O)C2=C[C@@H](NC(=O)c3ccc(C)cc3)[C@@H](O)[C@H](O)C2)C(N)=O)cc1	i
CCSC1=N/C(=C\c2ccc3c(c2)OCO3)C(=O)S1	55%*
CN(CCCC(=O)O)c1nc(-c2cccc([N+](=O)[O-])c2)cs1	i
COC(=O)C1C(=O)CC(C)(O)C(C(=O)OC)C1c1ccc(C(C)C)cc1 (stereo not given)	i
Cc1cc(Br)c2c3c(c(N)c(=O)[nH]c13)-c1ccccc1C2=O	45%*
CC1=C[C@@H](CNC(=O)NC2CCCCC2)[C@H](C(C)C)C[C@H]1CC(=O)O	i
CCN(C(=O)c1cccc(C)c1)c1ccccc1C	i
CN1[C@@H](CC(=O)c2ccccc2)CCC[C@H]1C[C@H](O)c1ccccc1	i
COCc1cc(C)nc(SCC(=O)c2ccc(Cl)cc2)c1C#N	30%*!
CCCCNc1nc2c(c(=O)n(Cc3cccc(Br)c3)c(=O)n2C)n1C	32%*
CN(Cc1ccccc1)Cc1ccccc1	i
Brc1c(-c2ccccc2)nc2n1-c1ccccc1C2	44%*
Cc1ccc(S(=O)(=O)N2CCN(S(C)(=O)=O)C2c2ccccc2)cc1 (stereo not given)	i
COc1ccc(CCN2C(=O)C3CC=CCC3C2=O)cc1OC (stereo not given)	i
O=C(c1cc([N+](=O)[O-])ccc1N1CCOCC1)N1CCOCC1	i
Cc1ccc(COc2ccc(/C=C3\SC(=O)N(CC(=O)N4CCOCC4)C3=O)cc2)cc1	i
